# PubChem BioAssay (EPA / NIEHS)
# Where “and” joins values, the source holds several entries; their conditions need not be identical. Equal values may be shown once. Results filed as inconclusive are left out. Calls of active or inactive are those of the source. How the source made its calls: active means hit-call score of the fitted dose curve at least 0.9, where 1 is the maximum; inconclusive means response in the unintended direction; inactive means score below 0.9.
# Experiments:
# [1] = biological target: human Peripheral-type Benzodiazepine Receptor (PBR), TSPO (gene 706) (UniProt P30536); assay: NVS_MP_hPBR: NovaScreen (NVS) Membrane Protein Assay for human Peripheral-type Benzodiazepine Receptor (PBR) (AID 2283331);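 further: hits reduce radioligand binding relative to DMSO baseline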
# Outline: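 Human colonic cell membranes were incubated with test chemical for 1 hour; radioligand binding was measured by filter-based scintillation counting. Primary screen ran in duplicate at 25 uM, with actives followed in concentration series; loss of signal versus DMSO baseline.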
# [2] = biological target: rat Peripheral-type Benzodiazepine Receptor (PBR), Tspo (gene 24230) (UniProt P16257); assay: NVS_MP_rPBR: NovaScreen (NVS) Membrane Protein Assay for rat Peripheral-type Benzodiazepine Receptor (PBR) (AID 2283335)
# Outline: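 Radioligand displacement, rat kidney membrane prep, 1 h exposure, filter-based scintillation read; DMSO baseline, loss-of-signal scored. Primary screen at 25 uM in duplicate, actives followed up in concentration series.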
# [3] = NVS_IC_rCaBTZCHL: NovaScreen (NVS) Ion Channel Assay for Calcium Channel, Type L, Benzothiazepine Site (CaBTZCHL) (AID 2283337)
# Outline: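 Competitive displacement of a site-specific radioligand from rat cortex membranes, measured as signal loss against DMSO baseline by filter radiodetection after 1.5 h. Single-point 25 uM primary screen.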
# [4] = biological target: Androgen Receptor/SRC-1 Co-activator, AR (gene 367) (UniProt P10275); assay: OT_AR_ARSRC1_0960: Odyssey Thera (OT) 16-hour HEK293T Protein-Complementation Assay for Androgen Receptor/SRC-1 Co-activator (AID 2283353);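 further: actives raise the signal above DMSO so potency reflects increased AR and SRC-1 complex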
# Outline: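 Interaction of AR with SRC-1 was followed by YFP fragment complementation in HEK293T cells after 16 h of dosing. Gain of nuclear-over-cytoplasmic 488 nm fluorescence against DMSO controls defined activity.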
# [5] = biological target: Estrogen receptor (Homo sapiens) (UniProt P03372); assay: NVS_NR_hER: NovaScreen (NVS) Nuclear Receptor Binding Assay for human Estrogen Receptor (ER) (AID 2283348)
# Experimental: NVS_NR_hER is a biochemical, single-readout assay that uses extracted gene-proteins from MCF7 in a cell-free assay. Measurements were taken 18 hours after chemical dosing in a 96-well plate.NVS_NR_hER is one of one assay component(s) measured or calculated from the NVS_NR_hER assay. It is designed to make measurements of radioligand binding, a form of binding reporter, as detected with scintillation counting signals by Lysate-based radiodetection technology.Data from the assay component NVS_NR_hER was analyzed into 1 assay endpoint. This assay endpoint, NVS_NR_hER, was analyzed in the positive analysis fitting direction relative to DMSO as the negative control and baseline of activity. […] Furthermore, this assay endpoint can be referred to as a primary readout, because the performed assay has only produced 1 assay endpoint. […]
# (§1) Binding assays used specific radioligands (tritiated, iodinated) with non-radioactive competitive displacement ligands in agonist or antagonist protocols (as indicated) and various reference compounds and inhibitors to titrate specific binding to receptors and transporters. Most enzyme assays (CYPs, kinases, phosphatases, proteases, HDACs) used recombinant protein and specific substrates (fluorescence mostly, some colorimetric and radioactive) and inhibitors, followed by a biochemical separation of substrate and product. […]
# [6] = biological target: Estrogen receptor (Homo sapiens) (UniProt P03372); assay: OT_ER_ERaERa_1440: Odyssey Thera (OT) 24-hour HEK293T Protein-Complementation Assay for Estrogen Receptor-alpha/-alpha Homodimer (AID 2283349);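 further: hits raise fluorescence above DMSO for agonists and antagonists alike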
# Outline: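 Readout is the rise in mean fluorescence from reporter fragment complementation when ERα LBD (aa 310-547) units dimerize in HEK293T cells. Measured 24 h after dosing and analysed as increase over DMSO control.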
# [7] = biological target: Estrogen receptor (Homo sapiens) (UniProt P03372); assay: OT_ER_ERaERa_0480: Odyssey Thera (OT) 8-hour HEK293T Protein-Complementation Assay for Estrogen Receptor-alpha/-alpha Homodimer (AID 2283351);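 further: rise in fluorescence from reassembled reporter fragments on ERα LBD homodimer in nucleus or whole cell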
# Outline: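 Binding reporter in which dimerisation of ERα LBD (aa 310-547) fusions reconstitutes a fluorescent reporter in HEK293T cells. Compounds incubated 8 h; mean fluorescence intensity increase versus DMSO scored.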
# [8] = biological target: human Androgen Receptor (AR), AR (gene 367) (UniProt P10275); assay: NVS_NR_hAR: NovaScreen (NVS) Nuclear Receptor Binding Assay for human Androgen Receptor (AR) (AID 2283332)
# Outline: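 Actives from a duplicate 25 uM single-point screen went on to concentration series. Read-out after 20 h was scintillation counting of displaced radioligand in LnCAP extract, with DMSO as baseline.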
# [9] = biological target: bovine Estrogen Receptor (ER), ESR1 (gene 407238) (UniProt P49884); assay: NVS_NR_bER: NovaScreen (NVS) Nuclear Receptor Binding Assay for bovine Estrogen Receptor (ER) (AID 2283345);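 further: actives lower the bound radioligand count which means they displace the ER ligand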
# Experimental: NVS_NR_bER is a biochemical, single-readout assay that uses extracted gene-proteins from Bovine uterine membranes in a tissue-based cell-free assay. Measurements were taken 18 hours after chemical dosing in a 96-well plate.NVS_NR_bER is one of one assay component(s) measured or calculated from the NVS_NR_bER assay. It is designed to make measurements of radioligand binding, a form of binding reporter, as detected with scintillation counting signals by Lysate-based radiodetection technology.Data from the assay component NVS_NR_bER was analyzed into 1 assay endpoint. This assay endpoint, NVS_NR_bER, was analyzed in the positive analysis fitting direction relative to DMSO as the negative control and baseline of activity. […] Furthermore, this assay endpoint can be referred to as a primary readout, because the performed assay has only produced 1 assay endpoint. […]
# as §1
# [10] = biological target: Estrogen receptor (Homo sapiens) + Estrogen receptor beta (Homo sapiens) (UniProt P03372+Q92731); assay: OT_ER_ERaERb_0480: Odyssey Thera (OT) 8-hour HEK293T Protein-Complementation Assay for Estrogen Receptor-alpha/-beta Heterodimer (AID 2283352)
# Experimental: OT_ER_ERaERb_0480 is a cell-based assay that uses HEK293T, a human kidney cell line, with measurements taken at 8 hours after chemical dosing in a 384-well plate.OT_ER_ERaERb_0480 is one of one assay component(s) measured or calculated from the OT_ER_ERaERb_0480 assay. It is designed to make measurements of protein fragment complementation, a form of binding reporter, as detected with fluorescence intensity signals by Protein-fragment Complementation technology.Data from the assay component OT_ER_ERaERb_0480 was analyzed into 1 assay endpoint. This assay endpoint, OT_ER_ERaERb_0480, was analyzed in the positive analysis fitting direction relative to DMSO as the negative control and baseline of activity. Using a type of binding reporter, measures of receptor for gain-of-signal activity can be used to understand the binding at the pathway-level as they relate to the gene ESR1 and ESR2. Furthermore, this assay endpoint can be referred to as a primary readout, because the performed assay has only produced 1 assay endpoint. To generalize the intended target to other relatable targets, this assay endpoint is annotated to the nuclear receptor intended target family, where the subfamily is steroidal.
# Protein-fragment complementation assay, or PCA, is a method for the identification and quantification of protein-protein interactions. […] Interaction between the bait and the prey proteins brings the fragments of the reporter protein in close proximity to allow them to form a functional reporter protein whose activity can be measured. […] Modulation of this assay is quantified as an increase in mean fluorescence intensity in the nucleus (for agonists) or in the nucleus and cytoplasm (antagonists) relative to vehicle controls, and can be quantified on a high content imaging device or a laser scanning cytometer. […] To assess sensitivity of the ER alpha/ER beta LBD assay to ligand, cells were treated with the ER agonist 17- beta-estradiol (E2) in 10-point concentration- response format for 8 hours and monitored response on a laser scanning plate cytometer (Acumen eX3; TTP Lab Tech).
# Sequence of Androgen Receptor/SRC-1 Co-activator, AR (gene 367) (P10275 whole entry, looked up, the tested form may be a part): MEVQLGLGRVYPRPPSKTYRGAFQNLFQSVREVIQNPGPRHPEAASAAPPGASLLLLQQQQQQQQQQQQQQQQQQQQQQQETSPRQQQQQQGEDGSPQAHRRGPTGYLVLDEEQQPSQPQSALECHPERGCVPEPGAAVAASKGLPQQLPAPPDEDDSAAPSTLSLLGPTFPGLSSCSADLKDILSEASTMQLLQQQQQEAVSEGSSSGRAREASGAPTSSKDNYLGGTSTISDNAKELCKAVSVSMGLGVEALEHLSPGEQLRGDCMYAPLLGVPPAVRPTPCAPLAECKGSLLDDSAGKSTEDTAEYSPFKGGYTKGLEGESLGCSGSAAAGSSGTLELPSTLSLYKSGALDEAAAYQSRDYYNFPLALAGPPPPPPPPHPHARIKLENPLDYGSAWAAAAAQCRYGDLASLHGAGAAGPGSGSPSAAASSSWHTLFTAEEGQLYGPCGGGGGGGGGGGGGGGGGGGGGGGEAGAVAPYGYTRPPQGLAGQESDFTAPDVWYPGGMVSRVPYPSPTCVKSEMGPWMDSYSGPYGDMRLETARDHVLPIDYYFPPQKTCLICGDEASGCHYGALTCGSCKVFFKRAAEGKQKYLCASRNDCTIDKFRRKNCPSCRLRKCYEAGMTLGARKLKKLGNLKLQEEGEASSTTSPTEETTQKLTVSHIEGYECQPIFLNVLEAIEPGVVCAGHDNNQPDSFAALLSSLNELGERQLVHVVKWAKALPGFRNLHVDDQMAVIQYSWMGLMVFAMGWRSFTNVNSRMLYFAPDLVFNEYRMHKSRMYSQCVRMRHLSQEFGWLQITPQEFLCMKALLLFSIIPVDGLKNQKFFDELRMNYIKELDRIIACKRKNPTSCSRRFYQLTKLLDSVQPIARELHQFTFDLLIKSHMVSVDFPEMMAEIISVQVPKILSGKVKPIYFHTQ
# Sequence of rat Peripheral-type Benzodiazepine Receptor (PBR), Tspo (gene 24230) (P16257 whole entry, looked up): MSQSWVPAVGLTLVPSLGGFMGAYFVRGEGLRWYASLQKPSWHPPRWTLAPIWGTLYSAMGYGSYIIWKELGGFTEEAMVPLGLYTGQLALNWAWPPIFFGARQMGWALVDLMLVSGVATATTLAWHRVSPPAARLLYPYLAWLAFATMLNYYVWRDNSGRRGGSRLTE
# Sequence of human Peripheral-type Benzodiazepine Receptor (PBR), TSPO (gene 706) (P30536 whole entry, looked up): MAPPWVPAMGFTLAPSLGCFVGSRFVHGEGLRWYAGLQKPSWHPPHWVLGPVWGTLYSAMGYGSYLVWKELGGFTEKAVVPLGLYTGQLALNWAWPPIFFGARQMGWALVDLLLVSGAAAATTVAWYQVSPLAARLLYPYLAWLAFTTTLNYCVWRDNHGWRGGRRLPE
# Sequence of Estrogen receptor (Homo sapiens) (P03372 whole entry, looked up, the tested form may be a part): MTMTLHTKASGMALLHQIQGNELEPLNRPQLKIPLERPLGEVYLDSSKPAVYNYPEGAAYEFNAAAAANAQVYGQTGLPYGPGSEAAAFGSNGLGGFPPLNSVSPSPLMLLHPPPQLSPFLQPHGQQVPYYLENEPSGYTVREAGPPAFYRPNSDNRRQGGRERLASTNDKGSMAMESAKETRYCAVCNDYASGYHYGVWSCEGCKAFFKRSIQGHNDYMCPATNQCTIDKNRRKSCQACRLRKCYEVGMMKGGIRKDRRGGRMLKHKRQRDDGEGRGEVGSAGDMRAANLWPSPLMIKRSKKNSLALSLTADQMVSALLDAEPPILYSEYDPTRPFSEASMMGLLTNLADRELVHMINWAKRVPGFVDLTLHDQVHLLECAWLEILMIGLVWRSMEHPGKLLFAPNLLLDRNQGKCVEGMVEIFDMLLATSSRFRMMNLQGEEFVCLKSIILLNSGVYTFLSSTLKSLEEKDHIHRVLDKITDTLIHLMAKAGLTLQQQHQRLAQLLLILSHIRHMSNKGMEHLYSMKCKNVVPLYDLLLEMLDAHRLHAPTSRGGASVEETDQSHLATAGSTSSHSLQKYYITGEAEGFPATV
# Sequence of Estrogen receptor (Homo sapiens) + Estrogen receptor beta (Homo sapiens) (P03372 whole entry, looked up, the tested form may be a part): as above
# Sequence of Estrogen receptor (Homo sapiens) + Estrogen receptor beta (Homo sapiens) (Q92731 whole entry, looked up, the tested form may be a part): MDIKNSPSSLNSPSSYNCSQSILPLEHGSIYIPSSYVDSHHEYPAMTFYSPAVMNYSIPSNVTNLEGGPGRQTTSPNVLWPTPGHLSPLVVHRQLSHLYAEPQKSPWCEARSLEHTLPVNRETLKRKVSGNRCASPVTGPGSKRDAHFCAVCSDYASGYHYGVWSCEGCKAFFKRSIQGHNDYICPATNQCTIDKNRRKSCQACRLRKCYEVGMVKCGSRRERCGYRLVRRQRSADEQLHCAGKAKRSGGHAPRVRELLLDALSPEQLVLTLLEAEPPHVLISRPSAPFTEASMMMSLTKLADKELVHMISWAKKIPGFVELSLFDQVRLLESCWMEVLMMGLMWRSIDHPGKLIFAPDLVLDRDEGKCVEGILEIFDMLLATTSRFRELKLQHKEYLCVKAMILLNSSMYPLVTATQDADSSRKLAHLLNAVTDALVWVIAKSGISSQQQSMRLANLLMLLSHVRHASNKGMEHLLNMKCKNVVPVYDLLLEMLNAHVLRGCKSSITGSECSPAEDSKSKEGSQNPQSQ
# Sequence of bovine Estrogen Receptor (ER), ESR1 (gene 407238) (P49884 whole entry, looked up): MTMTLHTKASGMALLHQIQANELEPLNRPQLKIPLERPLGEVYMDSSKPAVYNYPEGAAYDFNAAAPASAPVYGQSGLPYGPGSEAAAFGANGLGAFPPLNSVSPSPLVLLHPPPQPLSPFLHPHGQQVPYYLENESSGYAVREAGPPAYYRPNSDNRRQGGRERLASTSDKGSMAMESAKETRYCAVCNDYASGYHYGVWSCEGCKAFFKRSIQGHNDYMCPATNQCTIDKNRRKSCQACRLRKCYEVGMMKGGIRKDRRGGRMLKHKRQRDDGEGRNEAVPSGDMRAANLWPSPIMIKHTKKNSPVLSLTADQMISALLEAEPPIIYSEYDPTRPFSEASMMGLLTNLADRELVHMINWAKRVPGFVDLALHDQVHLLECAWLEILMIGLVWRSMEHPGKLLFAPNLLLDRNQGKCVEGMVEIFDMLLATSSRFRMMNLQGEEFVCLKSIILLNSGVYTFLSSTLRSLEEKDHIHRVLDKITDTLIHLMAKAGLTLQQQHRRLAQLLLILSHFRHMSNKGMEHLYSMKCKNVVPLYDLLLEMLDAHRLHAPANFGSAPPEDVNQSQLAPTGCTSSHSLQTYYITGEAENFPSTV
# Sequence of human Androgen Receptor (AR), AR (gene 367) (P10275 whole entry, looked up): as the sequence (P10275 whole entry, looked up, the tested form may be a part) above
smiles,measurement,setting,value
CCOc1ccc(N=Nc2ccc(C=Cc3ccc(N=Nc4ccc(OCC)cc4)cc3S(=O)(=O)O)c(S(=O)(=O)O)c2)cc1,AC50,[1],0.00187 µM (active)
same,AC50,[2],5.82 µM (active)
C=C(C)[C@H]1CC=C(C)C(=O)C1,AC50,[1],25 µM (active)
CCCCCCCCCCCCCCCC(=O)OC/C=C(C)/C=C/C=C(C)/C=C/C1=C(C)CCCC1(C)C,AC50,[1],41.1 µM (active)
same,outcome,[2],inactive
c1ccc(Oc2ccccc2)cc1,outcome,[1],inactive
same,outcome,[2],inactive
same,outcome,[3],inactive
Cc1ccc(S(=O)(=O)Oc2ccc(N=Nc3ccc(-c4ccc(N=Nc5c(O)ccc6cc(S(=O)(=O)O)cc(S(=O)(=O)O)c56)c(C)c4)cc3C)cc2)cc1,AC50,[1],0.0489 µM (active)
same,AC50,[2],0.118 µM (active)
same,outcome,[4],inactive
COc1ccc(CCN2CCC(Nc3nc4ccccc4n3Cc3ccc(F)cc3)CC2)cc1,outcome,[1],inactive
same,AC50,[3],2.18 µM (active)
CN(C)C(=S)SC(=S)N(C)C,outcome,[2],inactive
Nc1ccc2cc(S(=O)(=O)O)cc(O)c2c1N=Nc1ccccc1C(F)(F)F,AC50,[1],1.16 µM (active)
same,AC50,[2],5.02 µM (active)
O=C1OC[C@H](Cc2cccc(O)c2)[C@H]1Cc1cccc(O)c1,AC50,[1],8.4 µM (active) and 3.26 µM (active)
same,AC50,[2],5.43 µM (active)
Cc1cc(CCC(=O)OCCOCCOCCOC(=O)CCc2cc(C)c(O)c(C(C)(C)C)c2)cc(C(C)(C)C)c1O,AC50,[1],0.721 µM (active)
C=CC(=O)OCCCC,outcome,[1],inactive
same,outcome,[2],inactive
CS(=O)(=O)OCCCCOS(C)(=O)=O,outcome,[1],inactive
same,outcome,[2],inactive
same,AC50,[5],0.875 µM (active)
same,outcome,[6],inactive
same,outcome,[7],inactive
Oc1c(Cl)cc(Cl)c(Cl)c1Cc1c(O)c(Cl)cc(Cl)c1Cl,AC50,[8],24 µM (active)
Cc1cc(=O)oc2cc(N(C)C)ccc12,AC50,[1],6.09 µM (active)
same,AC50,[2],25 µM (active)
CN(C)C(=O)Nc1ccc(Oc2ccc(Cl)cc2)cc1,AC50,[1],2.91 µM (active)
same,AC50,[2],5.74 µM (active)
CCCCC(CC)COC(=O)c1ccc(O)cc1 (stereo not drawn),AC50,[1],2.71 µM (active)
same,AC50,[2],1.23 µM (active)
CCCCN(CCCC)C(=O)N(CCCC)CCCC,AC50,[1],20.6 µM (active)
same,AC50,[2],10.4 µM (active)
CCCCOC(=O)CCCCCCCC(=O)OCCCC,outcome,[3],inactive
CC(C)(C)CC(C)(C)c1ccc(OCCOCC[N+](C)(C)Cc2ccccc2)cc1,outcome,[1],inactive
same,AC50,[3],2.81 µM (active)
COc1ccc(N=Nc2cc(C)c(N=Nc3ccc(S(=O)(=O)O)cc3)cc2OC)cc1,AC50,[1],2.05 µM (active)
same,AC50,[2],0.0418 µM (active)
CCCCC(CC)COC(C)=O (stereo not drawn),outcome,[2],inactive
CN(c1nccc(=O)[nH]1)C1CCN(c2nc3ccccc3n2Cc2ccc(F)cc2)CC1,outcome,[3],inactive
Cc1[nH]c(=O)c(C#N)cc1-c1ccncc1,outcome,[9],inactive
O=C(Nc1ccc2c(O)c(N=Nc3ccc(N=Nc4ccc(S(=O)(=O)O)cc4)cc3)c(S(=O)(=O)O)cc2c1)c1ccccc1,outcome,[6],inactive
same,outcome,[7],inactive
same,outcome,[10],inactive
CC(C)NCC(O)COc1ccc(CC(N)=O)cc1 (stereo not drawn),outcome,[6],inactive
same,outcome,[7],inactive
CCCCCCCCSCCO,outcome,[4],inactive
CC(=O)O[C@@H]1CC2CCC1(C)C2(C)C (stereo partly drawn),outcome,[4],inactive
CCc1cc(Cc2cc(CC)cc(C(C)(C)C)c2O)c(O)c(C(C)(C)C)c1,AC50,[4],10.7 µM (active)
CCCCCCCCC=CCCCCCCCC1=NCCN1CCO,AC50,[4],15.7 µM (active)
CCCCC1CCC(O)CC1 (stereo not drawn),outcome,[4],inactive
C[C@H]1O[C@@H](O[C@H]2[C@@H](O)C[C@H](O[C@H]3[C@@H](O)C[C@H](O[C@H]4CC[C@@]5(C)[C@H](CC[C@@H]6[C@@H]5C[C@@H](O)[C@]5(C)[C@@H](C7=CC(=O)OC7)CC[C@]65O)C4)O[C@@H]3C)O[C@@H]2C)C[C@H](O)[C@@H]1O,AC50,[4],0.118 µM (active)
CC(C)CCCCCCc1ccc(OCCOCCO)cc1,outcome,[6],inactive
same,outcome,[7],inactive
same,AC50,[10],33.8 µM (active)
same,outcome,[4],inactive
OCc1cccc(Oc2ccccc2)c1,outcome,[4],inactive
Nc1ccc(N)c2c1C(=O)c1ccccc1C2=O,AC50,[4],35.3 µM (active)
CC1CCC(C(C)C)C(O)C1 (stereo not drawn),outcome,[4],inactive
OCC(O)c1ccccc1 (stereo not drawn),outcome,[6],inactive
same,outcome,[7],inactive
CCc1ccc(O)cc1,outcome,[4],inactive
BrCc1cccc(Oc2ccccc2)c1,outcome,[4],inactive
CCOC(=O)[C@@H](C)Oc1ccc(Oc2nc3ccc(Cl)cc3o2)cc1,outcome,[4],inactive
CCCCCCCCCCCC(=O)OCC(O)CO (stereo not drawn),outcome,[9],inactive
same,outcome,[5],inactive
same,outcome,[6],inactive
same,outcome,[7],inactive
same,outcome,[10],inactive
CC(=O)O[C@H]1C[C@@H]2CC[C@@]1(C)C2(C)C,outcome,[4],inactive
CCCCCCCCCCCCCC(=O)OCC(O)CO (stereo not drawn),outcome,[4],inactive
